Data as given in PubChem BioAssay (NCI).
Where “and” joins values, the source holds several entries; their conditions need not be identical. Identical values can stand only once. About 83,000 compounds went through this panel and 20% of them were active in at least one assay; those are over-represented in the sample as a whole.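 Single-concentration screen, 48 h exposure, 96-well plates. Endpoint: percent growth. Below 10 = active.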 Calls of active or inactive are those of the source.

What follows are molecules tested on SW-620 colon (assay: NCI-60 one-dose screen, 48 h (100 = growth as untreated, 0 = no growth, -100 = all killed)). Details: 10 µM unless noted.
Method: Growth inhibition of the SW-620 human tumor cell line is measured as a screen for anti-cancer activity. Cells are grown in 96 well plates and exposed to the test compound for 48 hours. Compounds are tested at a single concentration, which is 10^-5 M for most compounds. The reported endpoint is percent growth (GI% or GIPRCNT), where numbers from 0 - 100% represent growth inhibition, and numbers from -100% - 0 represent cell death. For example, a value of 40 represents 60% growth inhibition. A value of 0 means no net growth occurred over the course of the experiment. A value of -40 indicates 40% of cells at the beginning of the experiment died by the end of the experiment. A value of -100 means all cells are dead at the end of the experiment.
NCI-60 Human Tumor Cell Lines Screen was performed using the standard one-dose NCI protocol, which is described in more detail at https://dtp.cancer.gov/discovery_development/nci-60/default.htm.
Compounds with GIPRCNT values below 10 were considered active. Activity score was based on GIPRCNT using the following formula: […]
Score is 0 for GIPRCNT values of 100 or above, 50 for GIPRCNT values of 0, and 100 for GIPRCNT values of -100.

| SMILES | growth |
| --- | --- |
| COc1ccc([N+](=O)[O-])cc1OC | 91.8% (inactive) and 110% (inactive) |
| COc1ccc(CCNC(=S)NN)cc1OC | 99% (inactive) |
| CC(C)(C(=O)c1cccnc1)c1cccnc1 | 105% (inactive) and 106% (inactive) |
| O=C1c2ccccc2CN1c1ccccc1 | 105% (inactive) |
| CCOCCC(=O)O | 101% (inactive) |
| O=COCCCc1ccccc1 | 103% (inactive) |
| c1ccc2c[n+](Cc3ccc4ccccc4n3)ccc2c1 | 87.5% (inactive) |
| COc1ccc(/C=N/Nc2nc3ccccc3s2)cc1 | 94.8% (inactive) |
| CCOP(C)(=O)/C(Cc1ccc(OC)c(OC)c1)=N\O (stereo not given) | 99.2% (inactive) |
| CN(C)C(=N)N=C(N)N | 108% (inactive) and 105% (inactive) |
| Cc1cnc(N)s1 | 103% (inactive) |
| COc1ccc2oc3cc(NCCN(C)C)ccc3c(=O)c2c1 | 78% (inactive) and 55.4% (inactive) |
| COCCCNC1=C(C#N)C(=O)NC(c2cccs2)S1 (stereo not given) | 113% (inactive) |
| CCCC(=O)OCC(COC(=O)CCC)OC(=O)CCC | 95.6% (inactive) |
| CCCCC/C(C)=N\NC(N)=S | 67.5% (inactive) |
| COc1ccccc1OCC(O)CO (stereo not given) | 101% (inactive) and 109% (inactive) |
| Cc1cc(-c2ccc(N=Nc3c(C)nn(-c4ccc(S(=O)(=O)O)cc4)c3O)c(C)c2)ccc1N=Nc1ccc(O)c(C(=O)O)c1 | 98.8% (inactive) |
| Oc1ccc(O)c(-c2ccccc2)c1 | 78.7% (inactive) |
| CC(C)(C)OC(=O)NCCc1ccc(N)cc1 | 97.6% (inactive) |
| O=C(O)C(Cc1ccc(OS(=O)(=O)Cc2ccccc2)cc1)NS(=O)(=O)Cc1ccccc1 (stereo not given) | 105% (inactive) |

| SMILES | growth |
| --- | --- |
| CC(=O)Nc1cscc1NC(C)=O | 97.6% (inactive) |
| O=C(O)C#Cc1ccc(Cl)cc1 | 96.8% (inactive) |
| CN1C2C=CC(=O)C1C1C(=O)N(c3ccccc3)C(=O)C12 (stereo not given) | 37.3% (inactive) |
| CC(=O)C[n+]1ccccc1Sc1ccc(Cl)cc1 | 91.6% (inactive) |
| N#Cc1c[nH]n2ccnc12 | 119% (inactive) |
| O=P(O)(O)OC1C(OP(=O)(O)O)C(OP(=O)(O)O)C(OP(=O)(O)O)C(OP(=O)(O)O)C1OP(=O)(O)O.[Cu+2] (stereo not given) | 95.6% (inactive) |
| CCOC(=O)C(N)Cc1cc(I)c(O)c(I)c1 (stereo not given) | 104% (inactive) |
| OCCSc1ccc(Cl)cc1 | 104% (inactive) |
| CNc1ccc(O)cc1 | 103% (inactive) and 89.9% (inactive) |
| N#Cc1ccc(/C=C/C(=O)c2ccccc2)cc1 | 19.1% (inactive) and 1.04% (active) |
| COC(=O)c1nc(N)nc(C(=O)OC)c1C(=O)c1ccc(F)cc1 | 110% (inactive) |
| Clc1ccc2c(c1)N(C1CCCN(Cc3ccccc3)C1)c1ccccc1S2 (stereo not given) | 22.6% (inactive) |
| COc1ccc2nccc(Cl)c2c1 | 101% (inactive) |
| COC(=O)c1nc(=S)[nH]c(C(=O)OC)c1C(=O)c1ccccc1 | 108% (inactive) |
| N=C(N)N1CCc2ccccc2C1 | 94.5% (inactive) and 88.1% (inactive) |
| COc1ccc(/C=C/C(=O)O)cc1OC | 103% (inactive) and 102% (inactive) |
| CNc1ccc(Cl)cc1S(=O)(=O)c1ccccc1[N+](=O)[O-] | 108% (inactive) and 105% (inactive) |
| CCOC(=O)CN1CCC(C(=O)OCC)CC1 | 108% (inactive) |
| CC(=O)Oc1cc(C)c(OC(C)=O)c(C)c1C | 105% (inactive) |
| CCc1ccc(OC(=O)CCl)cc1 | 109% (inactive) |
